From the supplement of paper PMC11417369
± gives the standard deviation of the averaged measurements. Over roughly 25,000 sequences, “ln(normalized median fluorescence intensity)” has its median near 8.6; the highest 2% begin near 10. Only a selection was taken, and the highest values are over-represented in it overall.

Tested on: PfAP2-EXP AP2 domain (GST-tagged)
Test: gcPBM binding intensity (ln(normalized median fluorescence intensity)); higher = stronger DNA binding
Method in brief: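 GST-fused DNA-binding domains of P. falciparum, expressed in E. coli, were applied at about 25 μg on average for 1 h to an Agilent 4 × 180k array of primer-extended double-stranded 36-bp intergenic genomic probes and negative controls. Binding intensity is the highest Masliner-normalised natural-log median intensity across replicate spots of either probe orientation, measured with Alexa488 anti-GST antibody and a 488 nm scan.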

Sequence | gcPBM binding intensity (ln)
ATTTTGCCTGACCCATGTACATATTATTTTTTGCAT [XGTACX_site2258] | 9.41 ± 0.4
CCCACTAAAAAACACACACACACACCCATATATATA [CACACA_site6140] | 8.98 ± 0.31
CATATAATATAATTATGTACATATATAATAATATAC [XGTACX_site5278] | 8.47 ± 0.29
TTTGTTATGGTTTTCTCACACATATATATATATATA [CACACA_site4617] | 10.4 ± 0.36
TCCTTGCATTTTAAAACACACAAAAATTAATTGTTA [CACACA_site7152] | 8.55 ± 0.32
AAAAAAAAAATTAAATGTACATATATAATATATATA [XGTACX_site7245] | 8.62 ± 0.014
ATGAATATATATATTTGTACATATGTATATATATAT [XGTACX_site7527] | 9.71 ± 0.15
GATCTTTAAATTTATTGTACATAAATGTATATGTTA [XGTACX_site1107] | 8.59 ± 0.45
TACATCTTACTACTTATAATATAATATAGTATGAAT [TGCATGCA_negctrl_site8] | 8.21 ± 0.43
TATTATTATTATTATTTTAAAAGAAATAAAAATATG [XGTACX_negctrl_site119] | 8.1 ± 0.39
TAAAAAGGAAAACACACACACACATATATATATATA [CACACA_site3588] | 10.2 ± 0.16
TATTTTTTTTTTATATGTACATAATTTCAAATAAAT [XGTACX_site7747] | 8.62 ± 0.48
ATATATATAAATATATGTACATAAATATATTTGTAA [XGTACX_site6715] | 8.47 ± 0.42
TTTATAAAAATGAACACACACATATATATATATATA [CACACA_site3493] | 10.4 ± 0.3
CCCCCCCACAGACACACACACATACATACCACATAT [CACACA_site2306] | 10.3 ± 0.014
TATATATATAGACACACACACACATATATATATATA [CACACA_site9366] | 10.1 ± 0.42
AATGGGTAAACATACACACACACATATATATATATA [CACACA_site1991] | 10.1 ± 0.33
TTTTATTTATTTTATTGTACATATATAAAACTATGA [XGTACX_site3476] | 8.57 ± 0.42
TTTTCATTCAATTATATTTATATATATATATATATA [GTGCAC_negctrl_site538] | 10.2 ± 0.44
ATGCATATATTTATGTGTACATATATTTGTAGGGGG [XGTACX_site6063] | 10.6 ± 0.19
TATTATATGTATTGCACACCTTCAACAACTACTTCT [CACACA_site655] | 9.03 ± 0.14
TTTTATCGTTTTTTTTTTTTTTTTTTTTTTTTTTTT [CACACA_negctrl_site1309] | 9.06 ± 0.092
CATAAATACATACATACACACATATATATATATATA [CACACA_site2106] | 10.2 ± 0.41
TATATAAATATAATATGTACATATAATATGTATATA [XGTACX_site8120] | 8.36 ± 0.26
